Measured values published in PubChem BioAssay.
Active and inactive are the calls of the source.

test: PSAC antagonists in infected red cells, primary screen, cell-based, P. falciparum Indochina, OD700, 1 h (AID 1154); details: P. falciparum Indochina infected RBC osmotic lysis, higher = more signal, called active from +8 up or from −8 down

**Q.** Which z-score does the source give for `C[N+](C)(C)CCCCNC(=O)[C@H]1C[C@H]2C(=O)N[C@@H](Cc3ccccc3)C(=O)N2[C@H]1c1ccc(O)cc1` here?
**A.** 0.891 (inactive)

**Q.** For `[N-]=[N+]=NCc1ccccc1C[C@]1(C(=O)N2CCOCC2)N=C(c2ccc(OCCCO)cc2)O[C@H]1c1ccccc1N=[N+]=[N-]`, which z-score is on record?
**A.** 30 (active)

**Q.** With `CC(=O)NCCCC[C@@H]1NC(=O)[C@@H]2C[C@H](C(=O)NCCCCN(C)C)[C@H](c3cccc(OCCO)c3)N2C1=O` as the molecule, how does the z-score read?
**A.** 0.628 (inactive)

**Q.** Which z-score does the source give for `COc1ccc(C(O)C2C=CC3C(=O)N(c4ccccc4)C(=O)C3N2Nc2ccc(C(C)C)cc2)cc1OCc1ccccc1` (centres undefined) here?
**A.** 2.07 (inactive)

**Q.** For `[N-]=[N+]=Nc1ccccc1[C@H]1OC(c2ccc(OCCCO)cc2)=N[C@@]1(Cc1ccccc1)C(=O)O`, which z-score is on record?
**A.** 32 (active)

**Q.** For `O=C(NCc1ccccc1)[C@@]1(Cc2ccccc2)N=C(c2ccc(OCCCO)cc2)O[C@H]1c1ccccc1`, which z-score is on record?
**A.** 13.5 (active)

**Q.** For `CCOC1=C2C(CN(S(=O)(=O)c3ccc(C)cc3)C2c2ccc(C)cc2)C2C(=O)N(c3ccccc3)C(=O)C2C1` (centres undefined), which z-score is on record?
**A.** 1.87 (inactive)

**Q.** For `CCOC(=O)C[C@H]1[C@H](OC(=O)c2ccc(C(=O)c3ccccc3)cc2)[C@@H](NC(=O)c2ccc(-c3ccccc3)cc2)c2cc(OCCCO)ccc2N1C(=O)c1ccccc1`, which z-score is on record?
**A.** 0.358 (inactive)

**Q.** For `COCCOC(=O)N1C(=O)[C@@]2(c3cc(C#Cc4ccc(OC)cc4)ccc31)[C@H](c1ccc(O)cc1)N1[C@H](c3ccccc3)[C@H](c3ccccc3)OC(=O)[C@H]1[C@@H]2C(=O)NC[C@H](O)c1ccccc1`, which z-score is on record?
**A.** 3.44 (inactive)
